# Several values for one entry are separate records, joined by “and”; a condition that tells them apart may be missing. Identical values can stand only once. Inconclusive results are not listed. A call without a number means that no potency is given here. More than one record can exist for a structure, and the calls need not agree. Activity calls are given as the source filed them. Unless noted, calls follow the shape of the dose curve; as a rule, active = well fitted curve in the direction sought with a large enough effect in the repeat runs; inconclusive = weak or mixed curves; inactive = no such curve, though single readings can be large; an effect the other way counts as inactive or inconclusive.
# Experiments:
# [1] = qHTS assay to identify small molecule agonists of the RXR signaling pathway - cell viability counter screen (AID 1159529); also: nearly all actives have a fitted effect of over 50% in size; also: potency is read from the fitted curve at half-maximal effect
# Summary of the method: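 RXR-alpha-UAS-bla HEK 293T cells in medium with 2% charcoal-stripped FBS were preincubated 5 hr, then exposed to compounds for 16 hr at 37 C. Viability was read as CellTiter-Glo luminescence after 30 min at room temperature.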
# [2] = qHTS assay to identify small molecule antagonists of the retinoid acid receptor (RAR) signaling pathway - cell viability counter screen (AID 1159551); also: nearly all actives have a fitted effect of over 35% in size
# Summary of the method: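 Cells (C3RL4) are plated, incubated overnight, dosed with compound in DMSO, then given retinol at 1 uM final. After 6 h at 37 C, CellTiter-Glo is added and luminescence read following 30 min at room temperature.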
# [3] = qHTS assay to identify small molecule antagonists of the retinoic acid receptor (RAR) signaling pathway (AID 1159552; also: nearly all actives have a fitted effect of over 50% in size)
# Summary of the method: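 RARE-luc C3RL4 cells; cpds + 1 uM (final) retinol, 6 hr, 37 C/5% CO2; luciferase reagent, 30 min RT, luminescence readout. Inhibitors of retinol-driven signal scored.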
# [4] = qHTS assay to identify small molecule agonists of the retinoic acid receptor (RAR) signaling pathway (AID 1159553); also: potency is read from the fitted curve at half-maximal effect
# Summary of the method: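 Seed C3RL4 reporter cells at 1,000 per well and incubate overnight at 37 C. Add compounds in DMSO, incubate 6 hr. Add luciferase reagent, wait 30 min at room temperature, read luminescence.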
# [5] = molecular target: Retinoic acid receptor RXR-alpha (Homo sapiens) (UniProt P19793); assay: qHTS assay to identify small molecule agonists of the RXR signaling pathway (AID 1159527; calls by dose curve; also: nearly all actives have a fitted effect of over 35% in size)
# Retinoic acid receptor RXR-alpha (Homo sapiens), sequence (P19793 whole entry, looked up): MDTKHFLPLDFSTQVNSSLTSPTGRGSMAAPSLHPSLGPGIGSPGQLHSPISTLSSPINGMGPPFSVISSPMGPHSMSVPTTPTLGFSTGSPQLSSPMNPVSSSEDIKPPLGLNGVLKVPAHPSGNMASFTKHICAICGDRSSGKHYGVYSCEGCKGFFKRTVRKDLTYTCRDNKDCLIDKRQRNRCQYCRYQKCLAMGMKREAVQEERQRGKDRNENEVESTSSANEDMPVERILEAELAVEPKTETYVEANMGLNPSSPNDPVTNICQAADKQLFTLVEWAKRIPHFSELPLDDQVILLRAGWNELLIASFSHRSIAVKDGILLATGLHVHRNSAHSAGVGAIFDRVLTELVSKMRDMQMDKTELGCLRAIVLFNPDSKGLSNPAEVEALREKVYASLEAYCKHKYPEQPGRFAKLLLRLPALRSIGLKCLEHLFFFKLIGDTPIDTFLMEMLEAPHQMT
# Summary of the method: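 GeneBLAzer RXR-alpha-UAS-bla HEK 293T cells in medium with 2% charcoal-stripped FBS, pre-incubated 5 hr at 37 C, then exposed to compounds 16 hr. Beta-lactamase reporter read by FRET substrate, 2 hr room temperature, 460/530 nm emission.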
# [6] = qHTS assay to identify small molecule antagonists of the estrogen related receptor (ERR) signaling pathway - cell viability counter screen (AID 1224818); also: series mostly up to about 46 µM
# Summary of the method: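 ERR cells, 2,000/well; 6 h settle at 37 C/5% CO2; compound pin transfer (DMSO); 17.5 h at 37 C; CellTiter-Fluor, 30 min, fluorescence read.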
# [7] = qHTS assay to identify small molecule agonists of the estrogen related receptor (ERR) signaling pathway (AID 1224820)
# Summary of the method: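 Luminescence readout (One-Glo, 30 min RT) from NTP-supplied ERR cell line exposed to compounds for 18 h at 37 C. Cells seeded 2,000 per well and pre-incubated 6 h before pin-tool compound transfer.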
# [8] = tested on: estrogen-related receptor alpha (ERRalpha) with PGC-1alpha coactivator, human; assay: qHTS assay to identify small molecule antagonists of the estrogen related receptor signaling pathway with the pleiotropic PPARgamma coactivator (PGC) (AID 1224821; calls by dose curve;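 also: series mostly up to about 46 µM; lower luminescence signal means antagonism of PGC/ERR signalling; nearly all actives have a fitted effect of over 50% in size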)
# Summary of the method: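 PGC/ERR reporter cells; 6 h pre-incubation 37 C/5% CO2; pin-tool compound in DMSO, 18 h 37 C; One-Glo added, 30 min RT; luminescence read. qHTS antagonist mode.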
# [9] = qHTS assay to identify small molecule antagonists of the estrogen related receptor signaling pathway with the pleiotropic PPARgamma coactivator (PGC) cell viability counter screen (AID 1224822;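 also: series mostly up to about 46 µM; viability read after 17.5 h compound exposure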)
# Summary of the method: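 Multiplexed viability counter screen run in PGC/ERR cells treated with compounds for 17.5 h at 37 C; live-cell protease signal measured by CellTiter-Fluor fluorescence.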
# [10] = qHTS assay to identify small molecule agonists of the estrogen related receptor signaling pathway with the pleiotropic PPARgamma coactivator (PGC) (AID 1224823)
# Summary of the method: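 Luminescence readout (One-Glo, 30 min RT) from PGC/ERR cell line treated 18 h at 37 C with pin-tool-delivered DMSO compound solutions; cells plated 6 h before dosing. Quantitative HTS format.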
SMILES,Potency [1],outcome [2],Potency [3],Potency [4],Potency [5],outcome [6],outcome [7],outcome [8],outcome [9],outcome [10]
CCOc1ccc(C(=O)OCCN(CC)CC)cc1,inactive,inactive,inactive,inactive,,,,,,
Nc1ccccc1S(=O)(=O)O,,inactive,inactive,inactive,inactive,,,,,
CN1C(=O)N(C)C(O)C1O (stereo unspecified),,inactive,inactive,inactive,inactive,,,,,
CN(C)CCCNCCCN(C)C,,inactive,inactive,inactive,inactive,,,,,
C=COCC1CCC(CO)CC1 (stereo unspecified),,inactive,inactive,inactive,inactive,,,,,
CCn1ccnc1CC1COc2ccccc2O1 (stereo unspecified),,inactive,inactive,inactive,inactive,inactive,inactive,inactive,inactive,inactive
Nc1nc2c(ncn2COC(CO)CO)c(=O)[nH]1,,inactive,inactive,inactive,inactive,inactive,,,inactive,
CN1N=C(C(N)=O)CCC1=O,inactive,inactive,inactive,inactive,,,,,,
C1OCOCO1,,inactive,inactive,inactive,inactive,,,,,
COC(=O)c1ccc(C)cc1C1=NC(C)(C(C)C)C(=O)N1 (stereo unspecified),inactive,inactive,inactive,inactive,,,,,,
O=C(O)CCCl,,inactive,inactive,inactive,inactive,,,,,
COc1c(N2C[C@@H]3CCCN[C@@H]3C2)c(F)cc2c(=O)c(C(=O)O)cn(C3CC3)c12,inactive,inactive,inactive,inactive,,,,,,
C=C[Si](OC(=C)C)(OC(=C)C)OC(=C)C,,inactive,inactive,inactive,inactive,,,,,
CCN1CCC[C@H]1CNC(=O)c1cc(S(N)(=O)=O)ccc1OC,,inactive,inactive,inactive,inactive,inactive,,,inactive,
Cc1c(O)cccc1O,,inactive,inactive,inactive,inactive,,,,,
COc1nc(N)nc2c1ncn2[C@@H]1O[C@H](CO)[C@@H](O)[C@@H]1O,inactive,inactive,inactive,inactive,,,,,,
COc1ccccc1OCC(O)CN1CCN(CC(=O)Nc2c(C)cccc2C)CC1 (stereo unspecified),,inactive,inactive,inactive,inactive,inactive,,,inactive,
CCCN1CCCC[C@H]1C(=O)Nc1c(C)cccc1C,inactive,inactive,inactive,inactive,,,,,,
CC1=CC(C)C(C=O)CC1 (stereo unspecified),,inactive,inactive,inactive,inactive,,,,,
COC(=O)C1=C(C)NC(C)=C(C(=O)OC)C1c1ccccc1[N+](=O)[O-],27.6 µM (active) and inactive,inactive,inactive,24.4 µM (active) and inactive,,inactive,inactive,inactive,inactive,inactive
CC(C[N+](C)(C)C)OC(N)=O (stereo unspecified),inactive,inactive,inactive,inactive,,inactive,inactive,inactive,inactive,inactive
NC(=O)c1ccc([N+](=O)[O-])cc1,,inactive,inactive,inactive,,,,,,
COC(=O)c1c(Cl)c(Cl)c(C(=O)OC)c(Cl)c1Cl,inactive,inactive,,,,inactive,inactive,inactive,inactive,inactive
FC(F)OC(Cl)C(F)(F)F (stereo unspecified),inactive,inactive,inactive,inactive,,,,,,
FC1(F)C(F)(F)C(F)(F)C2(F)C(F)(F)C(F)(F)C(F)(F)C(F)(F)C2(F)C1(F)F (stereo unspecified),,inactive,inactive,inactive,,,,,,
CCOC(=O)CC(C)=O,inactive,inactive,inactive,inactive,,,,,,
C[C@H](NC(CCc1ccccc1)C(=O)O)C(=O)N1CCC[C@H]1C(=O)O (stereo partly specified),inactive,inactive,inactive,inactive,,inactive,inactive,inactive,inactive,inactive

SMILES,Potency [1],outcome [2],Potency [3],Potency [4],Potency [5],outcome [6],outcome [7],outcome [8],outcome [9],outcome [10]
CC(=O)OCC(=O)[C@@]1(O)CC[C@H]2[C@@H]3CCC4=CC(=O)CC[C@]4(C)[C@H]3C(=O)C[C@@]21C,inactive,inactive,inactive,inactive,,inactive,,,inactive,
Nc1cc(=O)[nH]c(N)n1,inactive,inactive,inactive,inactive,,inactive,,,inactive,
OCCOc1ccc(OCCO)cc1,inactive,inactive,inactive,inactive,,,,,,
CCN(CC)CCOCCOC(=O)C1(c2ccccc2)CCCC1,inactive,inactive,inactive,inactive,,inactive,,,,
Cc1nc2c([nH]1)c(=O)n(C)c(=O)n2Cc1ccco1,inactive,inactive,inactive,inactive,,inactive,,,inactive,
CO[Si](CCCOCC1CO1)(OC)OC (stereo unspecified),inactive,inactive,inactive,inactive,,,,,,
CC(=O)c1ccccc1O,inactive,inactive,inactive,inactive,,,,,,
CC(C)(c1ccc(O)cc1)c1ccc(O)cc1,inactive,inactive,inactive,inactive,,inactive,inactive,inactive,inactive,inactive
Oc1ccc(C2CNCCc3c2cc(O)c(O)c3Cl)cc1 (stereo unspecified),inactive,inactive,inactive,inactive,,inactive,,,inactive,
CCCCOCCOCCOCc1cc2c(cc1CCC)OCO2,inactive,inactive,inactive,inactive,,inactive,,,inactive,
OC1CCCCC1c1ccccc1 (stereo unspecified),,inactive,inactive,inactive,,,,,,
CCc1cccc2c(CCO)c[nH]c12,inactive,inactive,inactive,inactive,,,,,,
CCCN(CCC)CCc1cccc2c1CC(=O)N2,inactive,inactive,inactive,inactive,,inactive,,,inactive,
CC(C)(C)c1ccc(O)c(O)c1,inactive,,,,,inactive,,,inactive,
C=CCS(=O)(=O)O,inactive,inactive,inactive,inactive,,,,,,
N=C(N)c1ccc2cc(OC(=O)c3ccc(N=C(N)N)cc3)ccc2c1,inactive,inactive,inactive,inactive,,,,,,
CC1(C)C(O)C(C)(C)C1O (stereo unspecified),inactive,inactive,inactive,inactive,,,,,,
COCCc1ccc(OCC(O)CNC(C)C)cc1 (stereo unspecified),inactive,inactive,,inactive,,inactive,inactive,inactive,inactive,inactive
CCc1ccc(O)c(OC)c1,inactive,inactive,inactive,inactive,,,,,,
CCCCOCCOCCOCCCC,inactive,inactive,inactive,inactive,,,,,,
Nc1c[n+](N2CCOCC2)no1,inactive,inactive,inactive,inactive,,,,,,
CCCCCCOC(=O)CCCCC(=O)OCCCCCC,inactive,inactive,inactive,inactive,,,,,,
N#Cc1ccc(C2CCCc3cncn32)cc1 (stereo unspecified),,inactive,inactive,inactive,,,,,,
CC(C(=O)O)c1ccc(CC2CCCC2=O)cc1 (stereo unspecified),inactive,inactive,inactive,inactive,,inactive,,,inactive,
O=C(O)CNC(=O)c1ccc([N+](=O)[O-])cc1,inactive,inactive,inactive,inactive,,,,,,
O=c1cc(-c2ccccc2)oc2ccccc12,inactive,inactive,inactive,3.44 µM (active) and 858 nM (active),,inactive,,,inactive,
Brc1c(NC2=NCCN2)ccc2nccnc12,inactive,inactive,inactive,inactive,,inactive,inactive,inactive,inactive,inactive

# — PubChem BioAssay (Tox21)
